Assay outcomes deposited in PubChem BioAssay by SRMLSC.
MK inhibit: S. pneumoniae MK inhibitors, primary screen, biochemical, PK/LDH-coupled NADH absorbance | mevalonate kinase [Streptococcus pneumoniae D39] | purified MK, PK/LDH-coupled NADH absorbance 340 nm | inhibition, % at 10 µM | 65,000 compounds, 0.48% hits;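 active = ranked among the strongest by inhibition in the single 10 µM screen, a fixed top-ranked set picked for dose follow-up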
Abs 340nm: compound light absorbance at 340 nm, profiling panel, artefact control, biochemical, MLSMR library, data from PS, PMK, MK assays; AID 708, 2007; compound absorbance at 340 nm, fold over control; 65,000 tested, under 10 active; fold change at 10 µM;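 active = at 10 µM dose, initial 340 nm absorbance at least 2 fold that of control wells; inactive = change under 2 fold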;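 also: initial absorbance extrapolated from kinetic A340 decline of NADH oxidation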
Spn DPM-DC inh: S. pneumoniae DPM-DC inhibitors, primary screen, biochemical, PK/LDH-coupled NADH fluorescence; purified DPM-DC; calls only at 10 µM; 65,000 compounds, 0.49% hits; AID 556, 2006; diphosphomevalonate decarboxylase (Streptococcus pneumoniae D39);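 active = the 320 compounds with the highest percent inhibition in the single-dose primary screen, excluding strongly autofluorescent ones, cut at about 32% in these data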;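 also: kinetic rate of NADH fluorescence loss reporting ADP formed by the decarboxylase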
Autofluor 339: intrinsic fluorescence of library compounds, ex339/em460 – biochemical, MLSMR library, data from DPM-DC assay, artefact control, profiling panel | compound autofluorescence, ex339/em460 nm, NADH buffer; active compounds read high; 1 = no-compound wells, NADH background | fluorescence fold increase at 10 µM | 65,000 compounds, 5.5% hits;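 active = at 10 µM, mean starting fluorescence two-fold or more over control wells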;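 also: signal is the first read of a kinetic run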
NADH coupling: inhibitors of PK/LDH coupling enzymes, profiling panel, artefact control, biochemical, MLSMR library. 65,000 compounds, 0.02% hits. coupled PK/LDH NADH assays, four targets. AID 774, 2007. IC50, µM (top dose mostly 10 µM), for inactives: at the highest dose inhibition;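 active = single-dose screening hits from any of four coupled enzyme assays that gave an IC50 when retested across doses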;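 also: the DPM-DC format reads NADH fluorescence rather than 340 nm absorbance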
PMK inhibit: S. pneumoniae PMK inhibitors, primary screen, biochemical, mevalonate pathway, pilot trial included; phosphomevalonate kinase (Streptococcus pneumoniae D39); purified PMK, PK/LDH-coupled NADH absorbance 340 nm; inhibition, % at 10 µM; 65,000 compounds, 0.49% hits; AID 539, 2006;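 active = top-ranked compounds by inhibition in the single 10 µM screen, taking a fixed number of the strongest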;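 also: 0% = full reaction with DMSO carrier and 100% = background rate without enzyme reaction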
* marks the source's active call; other numbers are inactive results; i = inactive; / = no result shown; + = active, no number; ! = not confirmed by another sample. Only some compounds are listed: those with a hit (about 6.8% of all), similar ones and a draw of the others.

SMILES | MK inhibit | Abs 340nm | Spn DPM-DC inh | Autofluor 339 | NADH coupling | PMK inhibit
NC(=O)c1oc2ccccc2c1NC(=O)c1nc2ccccc2s1 | 2 | 1.1 | i | 2.6* | 2% | 4
O=c1[nH]c(=O)n(Cc2ccco2)c2c1C(C(F)(F)F)(C(F)(F)F)N=C(C1CCCCC1)N2 | 5 | 1.1 | i | 2.1* | 5% | 0
N#Cc1nc(COc2ccccc2Cl)oc1NCc1ccc(F)cc1 | 3 | 1 | i | 1.3 | 2% | 3
CC1(C)CC(=O)C2=C(C1)N(CCN1CCOCC1)C1=C(C(=O)CC(C)(C)C1)C2c1ccc(Cl)cc1 | 2 | 0.99 | / | 5* | 2% | 2
CCOC(=O)COc1ccc2cc(C(=O)OCC)c(=O)oc2c1 | 4 | 1.1 | / | 2.3* | 5% | 5
CC1(C)Cc2c(sc3nn[nH]c(=O)c23)CO1 | 11 | 1.1 | i | 1.1 | 7% | 10
COCCn1nnnc1C(c1cc2cc(C)ccc2[nH]c1=O)N1CCCCCC1 (centres undefined) | 9 | 1.1 | i | 1.4 | 9% | 13
O=C(NCC1CCCO1)c1cc(-c2ccco2)nc2ccccc12 (centres undefined) | 8 | 1.2 | / | 5* | 9% | 9
N=c1oc2c3c4c(cc2cc1C(=O)Nc1ccccc1)CCCN4CCC3 | 2 | 1.1 | i | 1.6 | 1% | 0
CC1=CC(c2ccccc2)n2nc(NS(=O)(=O)c3ccc(C)cc3)nc2N1 (centres undefined) | 7 | 1.1 | / | 2.2* | 8% | 9
Cc1ccc(-c2nc3cc(N)ccc3o2)cc1 | 10 | 1.1 | / | 2 | 3% | 5
CCCCC(=O)Nc1ccc2oc(-c3cccnc3)nc2c1 | 6 | 1 | / | 3.9* | 7% | 8
COc1cccc(OC)c1OCC(C)CNCC1CCCO1 (centres undefined) | 52* | 1 | i | 1.1 | 17% | 0
Cc1cc(C)c(S(=O)(=O)Nc2ccc(OCC(=O)O)cc2)c(C)c1 | 0 | 1.1 | i | 1.1 | 1% | 0
Cc1coc2c(C)c3oc(=O)c4c(c3cc12)CCCC4 | 0 | 1 | i | 1.3 | 1% | 2
CC(C)Sc1nc(NCc2ccco2)c2c3c(sc2n1)COC(C)(C)C3 | 5 | 1.1 | / | 2* | 3% | 0
N#Cc1nc(-c2ccc(OCc3ccccc3)cc2)oc1N1CCC(C(N)=O)CC1 | 7 | 1.1 | / | 4* | 9% | 11
O=C(Nc1ccccc1C(=O)NCC1CCCO1)c1ccco1 (centres undefined) | 7 | 1 | i | 1 | 2% | 5
O=C1OCCC1Sc1nc(-c2ccccc2)cs1 (centres undefined) | 18 | 1 | i | 1 | 6% | 0
COc1ccc(-c2nc3cccc(C)n3c2NCc2ccco2)cc1OC | 16 | 1 | / | 5.1* | 9% | 2
CCN1CCN(C(=O)c2cn(CCOC)c(=O)c3c2c2ccccc2n3C)CC1 | 0 | 1 | i | 2.8* | 7% | 11
Nc1nc(-c2cccs2)c(NC(=O)c2ccccc2)s1 | 5 | 1 | i | 1.1 | 6% | 12
Cc1cccc(-n2c(N)c(C(=O)NCCN3CCOCC3)c3nc4ccccc4nc32)c1 | 0 | 1.1 | / | 5.1* | 5% | 10
Cc1cnn(-c2ccc3nnc(-c4ccc(Br)cc4)n3n2)c1 | 3 | 1.1 | i | 1.6 | 11% | 22
COC(=O)C1C(=O)c2c(n[nH]c2C)CC1(C)C (centres undefined) | 5 | 1 | i | 1.1 | 3% | 1
SMILES | MK inhibit | Abs 340nm | Spn DPM-DC inh | Autofluor 339 | NADH coupling | PMK inhibit
COC(=O)C1=C(C)N(c2cc(Cl)cc(Cl)c2)C(=O)C1 | 7 | 1 | i | 1.1 | 3% | 2
COc1ccc(-c2ccc(-c3noc(-c4ccccc4OC)n3)c(OC)n2)cc1 | 7 | 1.1 | / | 3* | 1% | 4
N#Cc1c(-c2cccs2)cc(-c2ccccn2)nc1N | 6 | 1 | / | 3.8* | 10% | 13
CCOC(=O)c1cc(-c2ccco2)nc2c1c(C)nn2CCC#N | 2 | 1 | / | 2.4* | 2% | 12
COC(=O)C1=CN(C)C=C(C(=O)OC)C1c1ccc(O)c(OC)c1 | 6 | 1 | i | 1.4 | 8% | 2
CCOC(=O)c1sc(C)c2c1NC(C)(c1cccs1)NC2=O (centres undefined) | 8 | 1 | / | 3* | 4% | 12
Cc1ccc2[nH]c3c(NCCCN4CCCC4=O)ncnc3c2c1 | 7 | 1.1 | / | 3.8* | 9% | 10
CC(C)CN1CN(S(=O)(=O)c2cccs2)c2nc3ccccc3nc21 | 9 | 1.1 | i | 1.4 | 5% | 7
C=CCNC(=O)CC(C)C(CCCCC)C(=O)O (centres undefined) | 8 | 1 | i | 1.1 | 6% | 10
c1ccc2c(c1)nc(NCC1CCCO1)c1nnnn12 (centres undefined) | 0 | 1.1 | / | 2.1* | 3% | 5
COc1ccc(-c2nc(C#N)c(NCCCN3CCOCC3)o2)cc1 | 4 | 1.1 | / | 2.1* | 2% | 0
Cc1oc2nc(SCC(=O)NC3CCCCC3)nc(N)c2c1C | 7 | 1 | i | 1.1 | 6% | 10
COc1ccc(N(CC(=O)N2CCCCC2)S(=O)(=O)c2ccccc2)c(OC)c1 | 2 | 1 | i | 1 | 2% | 4
CCN(CC)CCNC(=O)c1nn(-c2ccc(C)cc2)c(=O)c2c1c1ccccc1n2C | 6 | 1 | i | 3.1* | 8% | 4
CCOc1ccc(-n2cc(C(=O)Nc3cccc(C)n3)c3cc(OC)c(OC)cc3c2=O)cc1 | 7 | 0.99 | i | 1.1 | 3% | 16
Cn1c(=O)c2c(nc(N3CCCCCC3)n2Cc2cccc3ccccc23)n(C)c1=O | 13 | 1 | i | 1 | 4% | 0
CCCc1nc2oc3c(NCc4ccccn4)ncnc3c2c2c1COC(C)(C)C2 | 4 | 1 | i | 2.7* | 9% | 5
COCCCn1c2nc3ccccc3nc2c2c(=O)n(Cc3ccc(Cl)cc3)cnc21 | 11 | 1.1 | / | 3.8* | 10% | 8
CCNc1oc(-c2cccc3ccccc23)nc1C#N | 8 | 1.1 | / | 2.1* | 4% | 0
